# Source: PubChem BioAssay (NCATS)
# Records with an inconclusive call do not appear. The source made the active and inactive calls. The call rests on the fitted dose curve; in most records, active means well fitted cell-killing curve with a large enough effect; inconclusive means small, poorly fitted or top-dose-only effect, or effect the other way; inactive means no such curve, though single readings can be large or run the other way.
# Assay: Quantitative High-Throughput drug screen in 47 multiple myeloma cell lines against the NCATS MIPE library collection: Karpas25_ECACC cell viability assay (AID 1918968; further: nearly all actives have a fitted effect of over 35% in size)
# Conditions: Karpas25 myeloma viability, CellTiter-Glo ATP, 48 h; series mostly up to 45.8 µM
# Outline: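 Myeloma cell lines, 500 cells per well, exposed to MIPE 4.0 library compounds for 48 h at 37C, 5% CO2. Viability from ATP by CellTiter-Glo luminescence; normalised to DMSO (100%) and media-only (0%) wells.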
# Potency means the concentration at half of the fitted maximal effect.
row,Compound,Potency
1,O=C(C=Cc1ccc(O)cc1)c1ccc(O)cc1O,23.5 µM (active)
2,CCc1cc(-c2n[nH]c(C)c2-c2ccc3c(c2)OCCO3)c(O)cc1O,7.43 µM (active)
3,CCCCCCCCCCCCCC(=O)N[C@H](CO)[C@H](O)c1ccc([N+](=O)[O-])cc1,18.7 µM (active)
4,Clc1ccc(COC(Cn2ccnc2)c2ccc(Cl)cc2Cl)c(Cl)c1 (stereo not drawn),18.7 µM (active)
5,CCOc1ccccc1N=Nc1c(C)[nH]n(-c2nc(-c3ccccc3)cs2)c1=O,1.66 µM (active)
6,CN(C(Cc1ccc(OS(=O)(=O)c2cccc3cnccc23)cc1)C(=O)N1CCN(c2ccccc2)CC1)S(=O)(=O)c1cccc2cnccc12 (stereo not drawn),11.8 µM (active)
7,CC(=O)OCC(=O)[C@@]1(O)CC[C@H]2[C@@H]3CCC4=CC(=O)C=C[C@]4(C)[C@@H]3[C@@H](O)C[C@@]21C,0.526 µM (active)
8,COc1cc2nc(-c3cc(F)ccc3O)nc(N[C@@H]3CNC[C@@H]3C(C)(C)O)c2cc1OC,4.18 µM (active)
9,Cc1nn(Cc2ccccc2Cl)c(C)c1CN(C)CC(O)COc1ccc(Cl)cc1 (stereo not drawn),20.9 µM (active)
10,Nc1ncnc2c1ncn2[C@@H]1O[C@H](CO)[C@@H](O)[C@@H]1O,5.26 µM (active)
11,C=C[C@@H]1CN2CCC1C[C@@H]2C(O)c1ccnc2ccc(OC)cc12 (stereo partly drawn),1.66 µM (active)
12,CN1CCC[C@H]1CCO[C@](C)(c1ccccc1)c1ccc(Cl)cc1,13.2 µM (active)
13,OC[C@H]1O[C@@H](Oc2ccc(O)cc2)[C@H](O)[C@@H](O)[C@H]1O,inactive
